# Laboratory results reported in the supplement of paper PMC4466140.
# Assays:
# Assay in all cases: SPOT peptide array binding signal intensity (averaged, normalized) (arbitrary units (background-subtracted, floor 0; scale differs between SH3 domains)); higher = stronger binding of the SH3 domain to the peptide
# [1] = molecular target: AgAbp1
# Summary of the method: (§1)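 Four yeast species supplied the SH3 domains, which were expressed as GST fusions in E. coli BL21(DE3) and purified on glutathione Sepharose. Incubation with cellulose membranes carrying synthetic 15-mer peptides, cysteines exchanged for serines, ran overnight at 4°C at 10 μg/ml in TBS-based blocking buffer. Binding signal is reported as normalized, background-subtracted spot intensity averaged over replicates, in arbitrary units not shared between domains.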
# [2] = molecular target: AgBbc1
# Summary of the method: as §1
# [3] = molecular target: AgBem1-D1
# Summary of the method: as §1
# [4] = molecular target: AgBzz1-D1
# Summary of the method: as §1
# [5] = molecular target: AgBzz1-D2
# Summary of the method: as §1
# [6] = molecular target: AgCyk3
# Summary of the method: as §1
# [7] = molecular target: AgFus1
# Summary of the method: as §1
# [8] = molecular target: AgHof1
# Summary of the method: as §1
# [9] = molecular target: AgHse1
# Summary of the method: as §1
# [10] = molecular target: AgLsb1
# Summary of the method: as §1
# [11] = molecular target: AgLsb4
# Summary of the method: as §1
# [12] = molecular target: AgMyo5
# Summary of the method: as §1
# [13] = molecular target: AgNbp2
# Summary of the method: as §1
# [14] = molecular target: AgRvs167
# Summary of the method: as §1
# [15] = molecular target: AgSho1
# Summary of the method: as §1
# [16] = molecular target: AgSla1-D1-D2
# Summary of the method: as §1
# [17] = molecular target: AgSla1-D3
# Summary of the method: as §1
# [18] = molecular target: CaAbp1-D1
# Summary of the method: as §1
# [19] = molecular target: CaAbp1-D2
# Summary of the method: as §1
# [20] = molecular target: CaBbc1
# Summary of the method: as §1
# [21] = molecular target: CaBem1-D1
# Summary of the method: as §1
# [22] = molecular target: CaBzz1-D1
# Summary of the method: as §1
# [23] = molecular target: CaBzz1-D2
# Summary of the method: as §1
# [24] = molecular target: CaCyk3
# Summary of the method: as §1
# [25] = molecular target: CaFus1
# Summary of the method: as §1
# [26] = molecular target: CaHof1
# Summary of the method: as §1
# [27] = molecular target: CaHse1
# Summary of the method: as §1
# [28] = molecular target: CaLsb1
# Summary of the method: as §1
# [29] = molecular target: CaLsb4
# Summary of the method: as §1
# [30] = molecular target: CaMyo5
# Summary of the method: as §1
# [31] = molecular target: CaNbp2
# Summary of the method: as §1
# [32] = molecular target: CaRvs167
# Summary of the method: as §1
# [33] = molecular target: CaRvs167-3
# Summary of the method: as §1
# [34] = molecular target: CaSho1
# Summary of the method: as §1
# [35] = molecular target: CaSla1-D1-D2
# Summary of the method: as §1
# [36] = molecular target: CaSla1-D3
# Summary of the method: as §1
# [37] = molecular target: ScAbp1
# Summary of the method: as §1
# [38] = molecular target: ScBbc1
# Summary of the method: as §1
# [39] = molecular target: ScBem1-D1
# Summary of the method: as §1
# [40] = molecular target: ScBzz1-D1
# Summary of the method: as §1
# [41] = molecular target: ScBzz1-D2
# Summary of the method: as §1
# [42] = molecular target: ScCyk3
# Summary of the method: as §1
# [43] = molecular target: ScFus1
# Summary of the method: as §1
# [44] = molecular target: ScHof1
# Summary of the method: as §1
# [45] = molecular target: ScHse1
# Summary of the method: as §1
# [46] = molecular target: ScLsb1
# Summary of the method: as §1
# [47] = molecular target: ScLsb2
# Summary of the method: as §1
# [48] = molecular target: ScLsb3
# Summary of the method: as §1
# [49] = molecular target: ScLsb4
# Summary of the method: as §1
# [50] = molecular target: ScMyo3
# Summary of the method: as §1
# [51] = molecular target: ScMyo5
# Summary of the method: as §1
# [52] = molecular target: ScNbp2
# Summary of the method: as §1
# [53] = molecular target: ScPex13
# Summary of the method: as §1
# [54] = molecular target: ScRvs167
# Summary of the method: as §1
# [55] = molecular target: ScSho1
# Summary of the method: as §1
# [56] = molecular target: ScSla1-D1-D2
# Summary of the method: as §1
# [57] = molecular target: ScSla1-D3
# Summary of the method: as §1
# [58] = molecular target: SpAbp1-D1
# Summary of the method: as §1
# [59] = molecular target: SpBbc1
# Summary of the method: as §1
# [60] = molecular target: SpBzz1-D1
# Summary of the method: as §1
# [61] = molecular target: SpBzz1-D2
# Summary of the method: as §1
# [62] = molecular target: SpCyk3
# Summary of the method: as §1
# [63] = molecular target: SpHof1
# Summary of the method: as §1
# [64] = molecular target: SpHof1-2
# Summary of the method: as §1
# [65] = molecular target: SpHof1-3
# Summary of the method: as §1
# [66] = molecular target: SpHse1
# Summary of the method: as §1
# [67] = molecular target: SpLsb1
# Summary of the method: as §1
# [68] = molecular target: SpLsb4
# Summary of the method: as §1
# [69] = molecular target: SpMyo1
# Summary of the method: as §1
# [70] = molecular target: SpNbp2
# Summary of the method: as §1
# [71] = molecular target: SpPex13
# Summary of the method: as §1
# [72] = molecular target: SpRvs167
# Summary of the method: as §1
# [73] = molecular target: SpSla1-D1-D2
# Summary of the method: as §1
# [74] = molecular target: SpSla1-D3
# Summary of the method: as §1
binder,measurement,setting,value
KDKKTKPTPPPKPSH,SPOT peptide array binding signal intensity,[1],494
same,SPOT peptide array binding signal intensity,[2],26.8
same,SPOT peptide array binding signal intensity,[3],60.5
same,SPOT peptide array binding signal intensity,[4],42
same,SPOT peptide array binding signal intensity,[5],48
same,SPOT peptide array binding signal intensity,[6],≤ 0
same,SPOT peptide array binding signal intensity,[7],≤ 0
same,SPOT peptide array binding signal intensity,[8],19.5
same,SPOT peptide array binding signal intensity,[9],29
same,SPOT peptide array binding signal intensity,[10],≤ 0
same,SPOT peptide array binding signal intensity,[11],≤ 0
same,SPOT peptide array binding signal intensity,[12],≤ 0
same,SPOT peptide array binding signal intensity,[13],≤ 0
same,SPOT peptide array binding signal intensity,[14],1.5
same,SPOT peptide array binding signal intensity,[15],34.5
same,SPOT peptide array binding signal intensity,[16],7
same,SPOT peptide array binding signal intensity,[17],4
same,SPOT peptide array binding signal intensity,[18],275
same,SPOT peptide array binding signal intensity,[19],226
same,SPOT peptide array binding signal intensity,[20],132
same,SPOT peptide array binding signal intensity,[21],0.5
same,SPOT peptide array binding signal intensity,[22],1220
same,SPOT peptide array binding signal intensity,[23],715
same,SPOT peptide array binding signal intensity,[24],≤ 0
same,SPOT peptide array binding signal intensity,[25],≤ 0
same,SPOT peptide array binding signal intensity,[26],1.5
same,SPOT peptide array binding signal intensity,[27],2
same,SPOT peptide array binding signal intensity,[28],1
same,SPOT peptide array binding signal intensity,[29],≤ 0
same,SPOT peptide array binding signal intensity,[30],2.25
same,SPOT peptide array binding signal intensity,[31],0.5
same,SPOT peptide array binding signal intensity,[32],1.5
same,SPOT peptide array binding signal intensity,[33],4.5
same,SPOT peptide array binding signal intensity,[34],6
same,SPOT peptide array binding signal intensity,[35],10
same,SPOT peptide array binding signal intensity,[36],2
same,SPOT peptide array binding signal intensity,[37],735
same,SPOT peptide array binding signal intensity,[38],≤ 0
same,SPOT peptide array binding signal intensity,[39],9
same,SPOT peptide array binding signal intensity,[40],≤ 0
same,SPOT peptide array binding signal intensity,[41],79
same,SPOT peptide array binding signal intensity,[42],1
same,SPOT peptide array binding signal intensity,[43],31
same,SPOT peptide array binding signal intensity,[44],1.75
same,SPOT peptide array binding signal intensity,[45],38
same,SPOT peptide array binding signal intensity,[46],≤ 0
same,SPOT peptide array binding signal intensity,[47],≤ 0
same,SPOT peptide array binding signal intensity,[48],328
same,SPOT peptide array binding signal intensity,[49],≤ 0
same,SPOT peptide array binding signal intensity,[50],≤ 0
same,SPOT peptide array binding signal intensity,[51],≤ 0
same,SPOT peptide array binding signal intensity,[52],17
same,SPOT peptide array binding signal intensity,[53],≤ 0
same,SPOT peptide array binding signal intensity,[54],1.17
same,SPOT peptide array binding signal intensity,[55],334
same,SPOT peptide array binding signal intensity,[56],9
same,SPOT peptide array binding signal intensity,[57],5
same,SPOT peptide array binding signal intensity,[58],148
same,SPOT peptide array binding signal intensity,[59],3.75
same,SPOT peptide array binding signal intensity,[60],26.5
same,SPOT peptide array binding signal intensity,[61],≤ 0
same,SPOT peptide array binding signal intensity,[62],≤ 0
same,SPOT peptide array binding signal intensity,[63],5.5
same,SPOT peptide array binding signal intensity,[64],5.5
same,SPOT peptide array binding signal intensity,[65],67.8
same,SPOT peptide array binding signal intensity,[66],9.25
same,SPOT peptide array binding signal intensity,[67],70.5
same,SPOT peptide array binding signal intensity,[68],≤ 0
same,SPOT peptide array binding signal intensity,[69],2
same,SPOT peptide array binding signal intensity,[70],31
same,SPOT peptide array binding signal intensity,[71],9
same,SPOT peptide array binding signal intensity,[72],2
same,SPOT peptide array binding signal intensity,[73],1.5
same,SPOT peptide array binding signal intensity,[74],≤ 0
